The text below walks through data of PubChem BioAssay (Tox21).

Experiment [1] is described as follows: qHTS assay to identify small molecule antagonists of the thyroid receptor (TR) signaling pathway - cell viability counter screen (AID 743064). Note: nearly all actives have a fitted effect of over 50% in size. Note: potency is the fitted concentration of half-maximal effect. The essentials:
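In rat pituitary GH3.TRE-Luc reporter cells co-exposed to compound and 1 nM T3 for 23.5 h, cytotoxicity was assessed with CellTiter-Fluor in the same wells, read by fluorescence.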
Background: qHTS replaces the single test concentration by a dilution series.

Experiment [2] can be described thus: qHTS assay to identify small molecule antagonists of the thyroid receptor (TR) signaling pathway (AID 743065). Note: nearly all actives have a fitted effect of over 55% in size. Note: potency is the fitted concentration of half-maximal effect. In a few lines: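 Antagonism measured as loss of luciferase signal in GH3 cells stably carrying a TRE-luciferase reporter, co-treated with compound and T3 (1 nM final) for 23.5 h at 37 C. Viability was read in the same well by CellTiter-Fluor.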
Experiment [3] has as its system thyroid hormone receptor (rat, GH3 cells). The experiment is described as follows: qHTS assay to identify small molecule agonists of the thyroid receptor (TR) signaling pathway (AID 743066; calls by dose curve).
Experiment [4] addresses Estrogen receptor (Homo sapiens) (UniProt P03372). The experiment is described as follows: qHTS assay to identify small molecule antagonists of the estrogen receptor alpha (ER-alpha) signaling pathway (AID 743069; active = well fitted curve in the direction sought with a large enough effect in the signal ratio in the repeat runs, not every such curve was filed as active; inconclusive = weak or mixed curves, or effect the other way; inactive = no such curve, though single readings can be large or run the other way; the % refers to the signal ratio; note: potency is the fitted concentration of half-maximal effect). The essentials: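 Compound effects are measured against 17beta-estradiol stimulation in HEK293 cells with a UAS-controlled beta-lactamase reporter for ER-alpha. Exposure lasts 18 hr at 37C; LiveBLAzer B/G FRET substrate follows for 2 hr at room temperature.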

A short description of experiment [5]: qHTS assay to identify small molecule antagonists of the estrogen receptor alpha (ER-alpha) signaling pathway - cell viability counter screen (AID 743074; calls by dose curve;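 note: HEK293 cells carrying ER-alpha-UAS-bla reporter stimulated with 17beta-estradiol; nearly all actives have a fitted effect of over 45% in size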).
For experiment [6], the target named is Estrogen receptor (Homo sapiens) (UniProt P03372). The experiment is described as follows: qHTS assay to identify small molecule agonists of the estrogen receptor alpha (ER-alpha) signaling pathway (AID 743075; calls by dose curve; note: potency is the fitted concentration of half-maximal effect).
For experiment [7] the target is unchanged. In words: qHTS assay to identify small molecule agonists of the estrogen receptor alpha (ER-alpha) signaling pathway using the BG1 cell line (AID 743079). Note: nearly all actives have a fitted effect of over 20% in size. Note: potency is the fitted concentration of half-maximal effect.
The nature of experiment [8]: qHTS assay to identify small molecule antagonists of the estrogen receptor alpha (ER-alpha) signaling pathway using the BG1 cell line (AID 743080; calls by dose curve;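 note: BG1 cells stimulated with 17beta-estradiol alongside compound; series mostly up to about 70 µM; nearly all actives have a fitted effect of over 25% in size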). In a few lines: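 Seeding, 24 h rest, compound transfer from DMSO, 17beta-estradiol addition, 21.5 h incubation, CellTiter-Fluor (30 min, 37 C), then ONE-Glo (30 min, room temperature): this sequence was run on BG1-Luc-4E2 reporter cells.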

Experiment [9] is described as follows: qHTS assay to identify small molecule antagonists of the estrogen receptor alpha (ER-alpha) signaling pathway using the BG1 cell line - cell viability counter screen (AID 743081).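 Note: compound given together with 17beta-estradiol as the ER stimulus; nearly all actives have a fitted effect of over 45% in size.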 Note: potency is the fitted concentration of half-maximal effect.
For experiment [10], the target named is Aromatase (Homo sapiens) (UniProt P11511). In words: qHTS assay to identify aromatase inhibitors (AID 743083). Note: series mostly up to about 70 µM; nearly all actives have a fitted effect of over 55% in size.

Where “and” joins values, the source holds several entries; their conditions need not be identical. Identical values can stand only once. Where a structure was tested more than once in an assay, its records may differ in their call. Calls of active or inactive are those of the source. Unless noted, calls come from the whole dose curve; as a rule, active = well fitted curve in the direction sought with a large enough effect in the repeat runs; inconclusive = weak or mixed curves; inactive = no such curve, though single readings can be large; an effect the other way counts as inactive or inconclusive.

Sequence of Aromatase (Homo sapiens) (P11511 whole entry, looked up): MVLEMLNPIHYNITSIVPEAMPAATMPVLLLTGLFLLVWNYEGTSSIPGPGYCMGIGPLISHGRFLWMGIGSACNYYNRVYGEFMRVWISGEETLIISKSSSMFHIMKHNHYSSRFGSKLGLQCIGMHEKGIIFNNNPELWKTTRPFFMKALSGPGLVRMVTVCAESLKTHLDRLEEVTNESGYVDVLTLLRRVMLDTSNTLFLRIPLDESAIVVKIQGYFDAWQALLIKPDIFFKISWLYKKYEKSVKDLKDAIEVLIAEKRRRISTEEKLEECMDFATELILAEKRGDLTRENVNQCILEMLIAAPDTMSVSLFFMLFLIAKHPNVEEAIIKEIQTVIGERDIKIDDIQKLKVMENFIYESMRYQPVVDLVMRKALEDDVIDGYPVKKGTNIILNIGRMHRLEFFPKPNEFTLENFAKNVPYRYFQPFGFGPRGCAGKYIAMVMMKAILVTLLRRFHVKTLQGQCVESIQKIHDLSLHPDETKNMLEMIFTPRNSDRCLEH
Sequence of Estrogen receptor (Homo sapiens) (P03372 whole entry, looked up): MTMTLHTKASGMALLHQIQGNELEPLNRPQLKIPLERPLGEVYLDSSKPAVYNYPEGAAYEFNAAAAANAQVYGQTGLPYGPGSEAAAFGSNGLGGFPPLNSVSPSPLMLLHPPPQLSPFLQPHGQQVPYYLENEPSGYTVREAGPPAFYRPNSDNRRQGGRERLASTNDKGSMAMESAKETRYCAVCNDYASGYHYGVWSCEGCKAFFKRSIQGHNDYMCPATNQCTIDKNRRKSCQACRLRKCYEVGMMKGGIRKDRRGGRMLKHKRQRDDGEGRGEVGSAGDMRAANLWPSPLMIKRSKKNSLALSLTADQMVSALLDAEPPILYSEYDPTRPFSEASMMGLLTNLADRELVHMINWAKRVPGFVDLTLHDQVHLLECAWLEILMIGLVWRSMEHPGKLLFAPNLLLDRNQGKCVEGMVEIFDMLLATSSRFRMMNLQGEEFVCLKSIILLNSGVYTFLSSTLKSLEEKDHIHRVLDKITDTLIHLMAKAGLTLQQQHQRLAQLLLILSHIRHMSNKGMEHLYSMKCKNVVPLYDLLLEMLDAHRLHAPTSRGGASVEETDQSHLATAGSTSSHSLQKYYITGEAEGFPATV

Consider `Cc1ccc2ncccc2c1`, for which the Potency result in [1], in [2], in experiment [4], in [6], in [7] and in experiment [9] was “inactive” throughout. The Potency entry in experiment [10] was “inactive”. The call in [3], in experiment [5] and in experiment [8] was inactive.
With `C=CC(C)CCCC(C)(C)O` (stereo unspecified), the Potency result in [1], in experiment [2], in [4], in [6], in experiment [7] and in experiment [9] was “inactive” in each case. Also, the Potency entry in [10] is “inactive”. Also, the call in experiment [3], in [5] and in experiment [8] was inactive.
Consider `CC(C)OC(=O)COc1ccc(Cl)cc1Cl`, for which the Potency entry in [1], in [2], in [4], in experiment [6], in experiment [7] and in experiment [9] was “inactive” each time. Also, the Potency result in experiment [10] is “inactive”. Besides, the molecule was classed as inactive in experiment [3], in [5] and in experiment [8].
Take `CCCCOC(=O)c1ccc(N)cc1`: the Potency entry in experiment [1], in experiment [6], in [9] and in experiment [10] was “inactive” each time. Besides, the Potency in [2] was 21.1 µM (active) and 21.4 µM (active); in [4], 24.2 µM [inconclusive] (active); in experiment [7] it was 23.7 µM (active) and 33.9 µM (active). Further, the outcome in experiment [3] and in [5] was inactive.
Turning to `CC(CCO)CC(C)(C)C` (stereo unspecified), the Potency result in experiment [1], in experiment [2], in experiment [4], in [6], in [7] and in experiment [9] was “inactive” throughout. Besides, the Potency result in experiment [10] was “inactive”. In addition, the call in experiment [3], in experiment [5] and in experiment [8] was inactive.
In the case of `CC(=O)Oc1ccc(C)cc1`, the Potency result in experiment [1], in experiment [2], in experiment [4], in [6], in experiment [7] and in experiment [9] was “inactive” each time. Moreover, in experiment [10], the Potency entry is “inactive”. Also, the molecule was called inactive in [3] and in experiment [5].
Turning to `O=S(=O)(O)c1ccc(N=Nc2c(O)ccc3cc(S(=O)(=O)O)ccc23)cc1`, the Potency in experiment [1] was 30.8 µM (active) and 27.3 µM (active); in experiment [9] it was 27.4 µM (active) and 27.3 µM (active). The Potency entry in experiment [2], in experiment [4], in [6], in experiment [7] and in experiment [10] was “inactive” throughout. Moreover, the molecule was classed as inactive in [3], in [5] and in experiment [8].
Take `CCCCCCCCCCCC(=O)OC`: the Potency entry in experiment [1], in experiment [2], in experiment [4], in [6], in experiment [7] and in experiment [9] was “inactive” each time. Moreover, the Potency entry in [10] was “inactive”. The molecule was called inactive in [3], in experiment [5] and in experiment [8].
In the case of `COCCCN`, the Potency entry in experiment [1], in experiment [2], in [4], in experiment [6], in [7] and in experiment [9] was “inactive” throughout. For the same molecule, the Potency entry in [10] was “inactive”. The outcome in experiment [3] and in experiment [5] was inactive.
For the molecule `O=C1CCCC1`, the Potency entry in [1], in experiment [2], in experiment [4], in [6], in experiment [7] and in [9] was “inactive” each time. The Potency result in [10] was “inactive”. The molecule was called inactive in [3], in experiment [5] and in experiment [8].
For the molecule `CCCCCCC=O`, the Potency entry in [1], in [2], in experiment [4], in experiment [6], in experiment [7] and in experiment [9] was “inactive” each time. Moreover, in [10], the Potency entry is “inactive”. In addition, the molecule was classed as inactive in experiment [3] and in experiment [5].
In the case of `CCNC(=S)NCC`, the Potency result in [1], in [2], in experiment [4], in experiment [6], in experiment [9] and in experiment [10] was “inactive” throughout. In addition, the outcome in experiment [3] and in experiment [5] was inactive. Besides, in [7], the Potency entry was “inactive and 54.5 µM (active)”.
For `OCc1ccccc1`, the Potency entry in [1], in [2], in experiment [4], in [6], in experiment [7] and in [9] was “inactive” throughout. For the same molecule, the Potency result in [10] was “inactive”. The outcome in experiment [3] and in experiment [5] was inactive.
Regarding `CCCCC(C=O)CC` (stereo unspecified), the Potency result in [1], in experiment [2], in experiment [4], in [6], in [7] and in [9] was “inactive” throughout. Also, in experiment [10], the Potency entry was “inactive”. Also, the result in [3], in experiment [5] and in [8] was inactive.
`COC(=O)CCCC(=O)OC`: the Potency entry in experiment [1], in experiment [2] and in [9] was “inactive” throughout. The molecule was called inactive in experiment [3] and in experiment [5].
Regarding `CN(C)c1ccc(Cc2ccc(N(C)C)cc2)cc1`, the Potency entry in experiment [1], in [2], in experiment [9] and in [10] was “inactive” in each case. Also, the outcome in experiment [3] and in experiment [5] was inactive.
On to `CCCCCCCCCCCCCCCCO`, for which the Potency result in experiment [1], in experiment [2], in [4], in experiment [6], in experiment [7] and in experiment [9] was “inactive” throughout. For the same molecule, the Potency entry in experiment [10] was “inactive”. In addition, the outcome in experiment [3] and in experiment [5] was inactive.
As for `N#Cc1ccccc1`, the Potency result in experiment [1], in experiment [2], in experiment [9] and in experiment [10] was “inactive” each time. In addition, the outcome in [3] and in experiment [5] was inactive.
Take `C=C(C)C(=O)OCC(C)C`: the Potency entry in experiment [1], in experiment [2], in experiment [4], in [6], in experiment [7] and in experiment [9] was “inactive” each time. For the same molecule, the Potency entry in experiment [10] was “inactive”. Moreover, the outcome in [3] and in experiment [5] was inactive.
`O=C(O)c1ccc(C(=O)O)c(C(=O)O)c1`: the Potency entry in [1], in experiment [2], in experiment [4], in [6], in experiment [7] and in [9] was “inactive” each time. For the same molecule, in [10], the Potency entry is “inactive”. Besides, the call in experiment [3] and in experiment [8] was inactive.
Take `O=[N+]([O-])c1ccc2nc[nH]c2c1`: the Potency entry in experiment [1], in experiment [2], in experiment [4], in experiment [6], in experiment [7] and in [9] was “inactive” each time. Besides, the Potency entry in experiment [10] was “inactive”. In [3], the outcome was inactive.
Regarding `CCOCC(=O)O`, the Potency result in experiment [1], in experiment [2], in experiment [4], in experiment [6], in [7] and in [9] was “inactive” in each case. Moreover, the Potency result in [10] was “inactive”. Further, the outcome in experiment [3] and in experiment [5] was inactive.
Regarding `COc1ccc([N+](=O)[O-])cc1N`, the Potency result in [1], in [2], in [4], in experiment [6], in experiment [7] and in [9] was “inactive” in each case. Moreover, the Potency entry in experiment [10] is “inactive”. Also, the molecule was called inactive in [3] and in experiment [5].
For the molecule `O=C(O)c1ccc(S(=O)(=O)N(Cl)Cl)cc1`, the Potency result in [1], in experiment [2], in [4], in experiment [6], in [7] and in experiment [9] was “inactive” in each case. Besides, the Potency entry in experiment [10] was “inactive”. Besides, the result in experiment [3] and in [5] was inactive.
Turning to `CC(C)=CCl`, the Potency entry in experiment [1], in experiment [2], in [4], in [9] and in [10] was “inactive” throughout. Besides, the molecule was called inactive in experiment [3]. In addition, the Potency in [6] was 49.6 µM [inconclusive] (active) and inactive; in experiment [7], 17.4 µM (active) and inactive.
